EWS-Fli block = blocks EWS/Fli oncoprotein-driven transcription. A673 NR0B1-luciferase reporter, viability-normalised. inhibition, % at 12.6 µM. 0.67% of 350,000 active. AID 651661;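 active = mean inhibition of at least 50% after viability correction, with every replicate also passing that limit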;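 note: firefly luciferase signal divided by Alamar Blue viability fluorescence both relative to DMSO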
PAX8 inh HTS = PAX8 transcriptional activity inhibition; RMG-I TPO-luciferase reporter, SteadyGlo, 24 h; inhibition, % at 12.6 µM; 1.2% of 360,000 active;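 active = mean replicate inhibition at least 60% with every replicate also reaching 60%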;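 note: luciferase light reporting Pax8 driven TPO promoter activity; plate controls were median of neutral control wells for no effect and mitoxantrone controls for full effect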
C2C12 statin = suppressors of simvastatin-induced myotoxicity in C2C12 myotubes. 0.78% of 330,000 active. ATP luminescence, 48 h; scaled: DMSO 0, geranylgeraniol control 100. rescue of ATP level, % at 7.49 µM;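 active = mean ATP rescue above about 67%, or every replicate alone reaching that limit, limit read from the data, passing the limit was not always enough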;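 note: myotubes were challenged with 10 µM simvastatin during compound exposure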
Env fusion inh = blocks HIV Env-driven cell-cell fusion | inhibition, % at 12.3 µM | HeLa-JRFL Env/CEM21 cell fusion, luciferase | AID 651610 | 1.1% of 360,000 active;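 active = mean replicate inhibition score of at least 50 and every replicate individually at or above 50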;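 note: 0% = plate neutral controls and 100% = maraviroc near 300 nM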
GSIS activator = GLuc luminescence reporter in INS-1E cells, primary screen for activators of glucose-dependent secretion of insulin. 0.61% of 370,000 active. activation, % at 16.6 µM. INS-1E GLuc reporter insulin secretion, 2-3 h;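 active = lowest replicate activation of at least 40%, so every replicate reaches that level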;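 note: 0% = median of neutral control wells and 100% = median of IBMX positive control wells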
miR122 inh = inhibitors of miR-122 in Huh7 cells. Huh7 miR-122 Renilla luciferase sensor, 48 h; neutral wells = 0, positive control = 100. activation (reporter increase), % at 12.5 µM. 0.3% of 340,000 active. AID 602342;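 active = mean replicate activation score at least 90 and every replicate individually at or above 90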;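 note: higher luciferase means less miR-122 activity so hits act as miR-122 inhibitors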
* marks the source's active call; other numbers are inactive results; . = no result given; ! = a repeat was not active; [ ] = remark or other dose. This is a sample that favours compounds with a hit; in the whole collection about 3.1% have one here.

SMILES	EWS-Fli block	PAX8 inh HTS	C2C12 statin	Env fusion inh	GSIS activator	miR122 inh
O=C(CN1C(=O)CSc2cc(S(=O)(=O)N3CCCCCC3)ccc21)NCCc1ccccc1	.	.	.	.	-23.4	-6.6
COc1ccc(C#Cc2ccc([C@@H]3[C@H](CO)N4CCCCN(C(=O)Nc5ccccc5)C[C@@H]34)cc2)cc1	69.7*	54.0	.	.	-16.8	-36.0[16.7 µM]
Cc1noc(C)c1NC(=O)N(C)C[C@H]1Oc2c(NC(=O)c3cnccn3)cccc2C(=O)N([C@H](C)CO)C[C@H]1C	-3.0	.	-3.1	.	5.2	15.2[16.7 µM]
O=C(NCCc1ccccc1)[C@H]1N[C@H]2c3ccc(-c4ccc(F)cc4)c(=O)n3C[C@H]2[C@@H]1CO	4.4	-10.8	-22.3	.	3.6	38.3[16.7 µM]
FC(F)Oc1ccc(/C=N/NC(=S)Nc2cc(C(F)(F)F)ccc2Cl)cc1	.	-4.9	.	-147.2	110.8*	.
COCC(=O)Nc1ccc2c(c1)OC[C@@H](C)N(C(=O)C1CCCC1)C[C@@H](C)[C@@H](OC)CN(C)C2=O	-1.6	1.9	-13.6	-8.9[16.7 µM]	-3.9	22.4[16.7 µM]
Cc1cccc(-c2ccc([C@H]3[C@@H](CO)N4CCCCN(Cc5cccnc5)C[C@H]34)cc2)c1	.	0.6	.	.	-6.2	-14.3[16.7 µM]
O=[N+]([O-])c1ccc(/C=N/n2c(CO)nc3ccccc32)s1	.	14.2	.	2.7	-14.3	-4.7
NS(=O)(=O)c1ccc(NC(=O)COC(=O)c2cn(-c3ccccc3)nc2-c2ccc(F)cc2)cc1	.	-18.3	.	-7.2	65.0*	.
COc1ccccc1NC(=O)N[C@@H]1CC[C@@H](CC(=O)N[C@H](C)c2ccccc2)O[C@@H]1CO	0.3	-5.2	-0.1	4.3[16.7 µM]	12.7	.
O=C(Cn1ccc2ccccc2c1=O)NCCC(=O)N1CCN(C(=O)c2ccco2)CC1	.	.	78.0*	-68.4	.	-5.4
O=C1Nc2ccccc2C1=Nc1ccc(Cl)cc1	37.0	2.5	8.5	9.7	-4.6	-7.5
O=C(c1ccc(F)cc1)N1CC(=O)N2[C@H](CO)[C@H](c3ccc(/C=C/c4ccccc4)cc3)[C@@H]2C1	14.5	20.6	.	.	-17.4	.
CCCN(C)C[C@@H]1OCCCC[C@H](C)Oc2ccc(NC(=O)Nc3ccc4c(c3)OCO4)cc2C(=O)N([C@H](C)CO)C[C@@H]1C	2.0	-8.8	-4.8	9.7[16.7 µM]	0.7	-7.4[16.7 µM]
N#C[C@@H]1[C@@H](c2ccccc2)[C@H](CO)N1S(=O)(=O)c1ccc(-c2ccccc2)cc1	12.1	-3.6	87.9*	15.6[16.7 µM]	-10.6	.
COCC(=O)Nc1ccc2c(c1)[C@H]1C[C@@H](CC(=O)NCc3ccccc3OC)O[C@@H](CO)[C@H]1O2	0.4	.	1.1	.	-2.0	3.7[16.7 µM]
O=C(CCN1CCCCC1)N[C@@H]1CC[C@H](CCn2cc(-c3ccc(F)cc3)nn2)O[C@@H]1CO	1.5	3.0	0.7	-51.9[16.7 µM]	-2.7	.
CSc1ccc(CNc2ccccn2)cc1	.	.	81.6*	.	-5.5	-4.9
CC(=O)N1CCN(C(=S)NCc2ccccc2)CC1	.	15.3	.	2.6	57.8*	.
O=C(CSc1nnc(CNc2ccc(F)cc2)n1Cc1ccccc1)N1CCOCC1	.	18.8	101.9*	-17.9	12.7	-4.3
O=C(Nc1ccccc1)C1=C[C@H](c2ccc(C(F)(F)F)cc2)C[C@H](OCCCCO)O1	-88.6	87.2*!	-7.4	-21.6[16.7 µM]	-5.4	-4.6
COc1ccccc1-c1ccc2c(c1)O[C@H](CN(C)Cc1ccc3c(c1)OCO3)[C@@H](C)CN([C@H](C)CO)S2(=O)=O	12.4	45.9	-63.8	15.9[16.7 µM]	-22.0	29.4[16.7 µM]
CCC[C@@H]1C[C@@]1(CCC)[C@@H](NP(=O)(c1ccccc1)c1ccccc1)c1ccc(C(=O)OC)cc1	20.8	5.7	.	95.7*	.	.
O=C(Oc1ccc(/C=N/NC(=O)c2ccccn2)cc1)c1cccc(Br)c1	.	-98.4	9.1	-105.6	43.9*	-1.6
CC(C)N=C(NS(=O)(=O)c1ccccc1)C(Cl)(Cl)Cl	47.5	96.4*	.	-106.6	-6.5	17.8
SMILES	EWS-Fli block	PAX8 inh HTS	C2C12 statin	Env fusion inh	GSIS activator	miR122 inh
Cc1nn(-c2cc(N3CCCCCC3)ccc2[N+](=O)[O-])c(=O)c2ccccc12	.	.	109.5*	-82.2	.	14.6
COc1ccc(S(=O)(=O)N(C(C)=O)c2ccc3oc(=O)sc3c2)cc1	.	.	86.8*	-29.0	.	-8.2
Cc1cc2c3c(c1)C(C)CC(C)(C)N3C(=O)C2=O (configuration not stated)	0.7	9.5	.	1.1	5.8	.
C[C@@H]1CCCCO[C@@H](CN(C)CC2CCCCC2)[C@@H](C)CN([C@H](C)CO)C(=O)c2cc(NS(=O)(=O)c3ccc(F)cc3)ccc2O1	-0.3	19.5	96.3*	-7.8[16.7 µM]	-4.6	-11.3[16.7 µM]
O=C(Cn1ncc(Cl)c(Cl)c1=O)N1CCN(Cc2ccccc2)CC1	66.6*	73.3*	.	-109.9	-2.5	.
COc1ccc(/C=N/NC(=O)CCSc2nc3ccccc3s2)cc1OC	-4.7	-10.0	5.3	2.3	53.5*	1.8
COc1ccc(OC)c(C2CC(c3ccccc3)=NN2C(=S)Nc2ccccc2)c1 (configuration not stated)	52.3*	14.5	.	-9.2	-8.4	.
O=C(O)C1CCCCC1C(=O)Nc1ccccn1 (configuration not stated)	.	-7.5	105.0*	0.9	.	-3.3
Cc1ccnc(NC(=O)c2ccc(OCC3CCCO3)cc2)c1 (configuration not stated)	69.9*	48.8	.	17.7	7.9	.
Cc1cc(C)n(CC(=O)n2c3ccccc3c3ccccc32)n1	.	.	10.0	.	52.9*	-3.3
CC(=O)N1CCN(c2ccc(NC(=O)c3ccco3)cc2)CC1	-30.5	-37.7	4.6	2.2	-5.4	-2.8
COc1ccc(CC(=O)OCC(=O)Nc2cccc(C(C)=O)c2)cc1OC	3.5	-5.9	-6.2	.	59.2*	0.4
Cc1ccc(S(=O)(=O)Nc2cccc3c2O[C@@H](CN(C)Cc2ccc(C(F)(F)F)cc2)[C@H](C)CN([C@H](C)CO)C3=O)cc1	5.7	.	101.5*	.	-11.5	75.3[16.7 µM]
O=C(Nc1nc(-c2ccccc2)cs1)C1CCCN(S(=O)(=O)c2cccc([N+](=O)[O-])c2)C1 (configuration not stated)	.	23.5	.	49.9	.	-13.4
CC1(C(=O)NCc2ccc3c(c2)OCO3)CCN1Cc1csc2ccccc12 (configuration not stated)	-1.5	8.1	10.2	98.3*	-29.8	-5.6
CC1CCC(NC(=O)CCn2ccc3cc(S(=O)(=O)N4CCCC4)ccc32)CC1 (configuration not stated)	11.3	-21.2	-13.4	73.3*	0.5	11.0
C[C@@H]1CN([C@H](C)CO)C(=O)c2cccc(NC(=O)c3cnccn3)c2O[C@@H]1CN(C)CC1CC1	4.5	.	-4.0	22.8[16.7 µM]	19.5	-1.7[16.7 µM]
O=C1N(c2ccccc2)c2ccccc2[C@]12C[C@H](O)CO2	-2.5	-16.8	.	-5.7	55.4*	.
